Hit rate of the full screen: of about 3,600 compounds, about 100 (2.8%) were called active.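 Rule for the calls: active = inhibition above 30% at one or more concentrations, seen consistently on every test date; inconclusive = results that disagree between repeat test dates; inactive = the rest.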 A selection follows.
Assay: GST-antibody interaction or FRET quenching – biochemical, TR-FRET, artefact control for Vif-APOBEC3G degradation inhibitor project, dose response (AID 1117362);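 note: biotinylated GST protein used in place of GST-Vif 1-94 and biotin-A3G peptide; detects fluorescence quenchers or blockers of GST binding to anti-GST antibody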
Settings: TR-FRET counter screen, biotin-GST/anti-GST signal; series mostly up to 100 µM; inhibition: at the top concentration

| Compound | inhibition | IC50 |
| --- | --- | --- |
| COCCNc1nnc(SC(C)C(=O)Nc2ccc(-c3nc4ccc(C)cc4s3)cc2)s1 (stereo unspecified) | -10.4% (inactive) |  |
| CC(C)OC(=O)c1cccc(C(=O)O)n1 | 0.71% (inactive) |  |
| COc1ccc2[nH]c(=O)c(CN(Cc3ccco3)C(c3nnnn3Cc3ccccc3)C(C)C)cc2c1 (stereo unspecified) | 8.05% (inactive) |  |
| Cc1onc(-c2c(F)cccc2Cl)c1C(=O)Nc1nnc(C2CC2)s1 | 16.8% (inactive) |  |
| CC(=O)OC1COC(n2ccc3ccccc32)C(OC(C)=O)C1OC(C)=O (stereo unspecified) | 2.58% (inactive) |  |
| COc1ccc(-n2c(C)cc(C(=O)CSc3nn4c(=O)c(C(C)(C)C)nnc4s3)c2C)cc1 | -3.69% (inactive) |  |
| CC(C)n1c(=NC(=O)c2ccco2)c(C#N)cc2c(=O)n3ccccc3cc21 | 7.91% (inactive) |  |
| C[c-]1[c-](C)[c-](C)[c-](C)[c-]1C.[Fe].c1cc2nccc(N3CCCC3)[c-]2c1 (stereo unspecified) |  | 28 µM (active) |
| CCOC(=O)C1=C(c2ccccc2)N=c2s/c(=C\c3ccco3)c(=O)n2C1c1cccs1 (stereo unspecified) | 0.16% (inactive) |  |
| O=C(CSc1nnnn1-c1ccccc1)Nc1ncc2c(n1)CC(c1ccco1)CC2=O (stereo unspecified) | 0.22% (inactive) |  |
| Clc1ccc(OCc2nn3c(-c4ccco4)nnc3s2)c(Cl)c1 | -1.9% (inactive) |  |
| CC1(C)OC(=O)C(=C2CCCN2)C(=O)O1 | 2.43% (inactive) |  |
| CCOc1cc(CNc2ccc(O)cc2)ccc1OCc1ccc(Cl)cc1Cl | -7.67% (inactive) |  |
| COC(=O)\C(C(C)=O)=C(/C=C/C=C/C=C/N(C)C)N(C)C | -3.51% (inactive) |  |
| CC/C(=C\C(=O)c1ccncc1)Nc1ccc(O)cc1 | 20.5% (inactive) |  |
| CN1CCC(N(C)C(=O)COc2ccccc2-c2ccccc2)CC1 | 5.49% (inactive) |  |
| CCOC(=O)Cc1cc(=O)n2[nH]c(C)cc2n1 | -1.93% (inactive) |  |
| Cc1ccc[n+](-c2[nH]c(=O)sc2/C=N/NC(=O)c2ccccc2[O-])c1 | 0.56% (inactive) |  |
| O=C(c1cc(-c2ccco2)on1)N1CCN(c2ccccc2)CC1 | -4.83% (inactive) |  |
| Cc1ccc(N(CC(=O)NCCSCc2ccco2)S(=O)(=O)c2ccc(F)cc2)cc1 | 1.13% (inactive) |  |
| COC(C(=O)C(O)C(C)O)C1Cc2cc3cc(OC4CC(OC5CC(O)C(O)C(C)O5)C(O)C(C)O4)c(C)c(O)c3c(O)c2C(=O)C1OC1CC(OC2CC(OC3CC(O)C(OC)C(C)O3)C(O)C(C)O2)C(O)C(C)O1 (stereo unspecified) | -1.16% (inactive) |  |
| COC(=O)COc1ccc(S(=O)(=O)Nc2cc(OC)ccc2OC)cc1 | 5.91% (inactive) |  |
| CC1CCCN(C(=O)CN2CCN(C(=O)c3ccco3)CC2)C1 (stereo unspecified) | -3.6% (inactive) |  |
| CN(CCc1ccccc1)C(=O)c1ccc(NC(=O)Cc2ccc(NC(=O)C3CCN(C(=O)CCc4ccccc4)CC3)cc2)cc1 | -4.37% (inactive) |  |
| COc1cccc(-n2c(Cc3cc(=O)[nH]c(=O)[nH]3)nnc2SCC(=O)NC2CCCC2)c1 | -1.98% (inactive) |  |
| CCOC1(OCC)N=C(N)C2(C#N)C(c3cccc(OC)c3OC)C12C#N (stereo unspecified) | 5.56% (inactive) |  |

Reference: PubChem BioAssay AID1117362 (Southern Research Institute, 2015)
